Measured values from PubChem BioAssay (NCATS).
Values joined by “and” are separate entries in the source; they are usually repeats but may differ in a detail not shown here. Equal values may be shown once. A number with no mark means an inactive call. Inconclusive results are not listed. A call without a number means that no potency is given here. Active and inactive are the calls of the source. Unless noted, calls follow the shape of the dose curve; as a rule, active = well fitted curve in the direction sought with a large enough effect; inconclusive = small, poorly fitted or top-dose-only effect, or another doubt; inactive = no such curve, though single readings can be large; an effect the other way counts as inactive or inconclusive.

Key:
[1] = qHTS for Activators of Parkin Expression: LOPAC Validation Assay (FLuc Reporter) (AID 720573; also: potency is read from the fitted curve at half-maximal effect)
Procedure, shortened: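 Cells seeded, 24 h; compounds pinned, 7-pt dose response; 24 h at 37 C/5% CO2; volume reduced; FLuc reagent 10 min RT; luminescence read. Normalization: DMSO = 0, positive control = 100%.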

[2] = biological target: T1, Hexokinase-4 (Homo sapiens) + Glucokinase regulatory protein (Homo sapiens) (UniProt P35557+Q14397); assay: qHTS assay for inhibitors of recombinant human GCK-GKRP interaction: Diaphorase-coupled assay (AID 743205)
T1 sequence (P35557 whole entry, looked up): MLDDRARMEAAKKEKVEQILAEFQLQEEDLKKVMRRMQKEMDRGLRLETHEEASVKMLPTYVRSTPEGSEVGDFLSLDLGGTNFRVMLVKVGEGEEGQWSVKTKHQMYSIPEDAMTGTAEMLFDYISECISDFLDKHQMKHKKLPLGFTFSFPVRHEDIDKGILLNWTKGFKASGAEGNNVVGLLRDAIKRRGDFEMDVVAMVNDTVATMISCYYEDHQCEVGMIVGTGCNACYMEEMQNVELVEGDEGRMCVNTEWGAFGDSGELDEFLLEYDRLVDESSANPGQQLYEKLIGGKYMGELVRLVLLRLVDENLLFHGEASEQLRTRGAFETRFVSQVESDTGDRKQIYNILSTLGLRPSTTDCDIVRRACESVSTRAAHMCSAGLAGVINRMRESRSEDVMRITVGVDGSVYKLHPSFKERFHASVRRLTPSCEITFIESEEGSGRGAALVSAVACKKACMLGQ
T1 sequence (Q14397 whole entry, looked up): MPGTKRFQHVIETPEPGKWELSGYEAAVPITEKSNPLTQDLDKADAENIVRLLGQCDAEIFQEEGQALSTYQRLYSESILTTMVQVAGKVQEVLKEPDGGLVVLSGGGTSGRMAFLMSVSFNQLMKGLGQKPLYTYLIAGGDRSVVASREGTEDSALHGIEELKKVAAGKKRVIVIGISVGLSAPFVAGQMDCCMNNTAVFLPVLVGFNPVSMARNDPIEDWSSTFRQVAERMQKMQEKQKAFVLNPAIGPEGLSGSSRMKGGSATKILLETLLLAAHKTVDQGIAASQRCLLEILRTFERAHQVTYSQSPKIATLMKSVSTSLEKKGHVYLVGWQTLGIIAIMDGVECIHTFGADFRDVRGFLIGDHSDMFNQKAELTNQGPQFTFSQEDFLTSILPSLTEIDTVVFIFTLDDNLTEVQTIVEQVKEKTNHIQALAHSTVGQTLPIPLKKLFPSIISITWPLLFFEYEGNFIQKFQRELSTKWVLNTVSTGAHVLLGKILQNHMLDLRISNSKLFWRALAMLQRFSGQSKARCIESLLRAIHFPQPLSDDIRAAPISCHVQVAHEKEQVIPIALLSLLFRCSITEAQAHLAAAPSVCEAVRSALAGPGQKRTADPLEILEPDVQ
Procedure, shortened: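 25 mM Hepes pH 7.6, 5 mM glucose, 0.4 mM ATP, 4 U/ml G6PDH; 10 nM each GST-GCK/FLAG-GKRP. Kinetic fluorescence read, 1/min × 30 min. Normalized: DMSO ± enzyme = max/min.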

[3] = biological target: T1, Hexokinase-4 (Homo sapiens) + Glucokinase regulatory protein (Homo sapiens); assay: qHTS assay for inhibitors of recombinant human GCK-GKRP interaction: ADP-Glo assay (AID 743206)
Procedure, shortened: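 GST-GCK and FLAG-GKRP (15 nM each in the dispensed mix, with 2 uM S6P) react with 0.4 mM ATP and 5 mM glucose (final) in Hepes pH 7.6 for 60 min at room temperature. ADP is measured by ADP-Glo luminescence.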

[4] = biological target: T1, Hexokinase-4 (Homo sapiens) + Glucokinase regulatory protein (Homo sapiens); assay: qHTS assay for inhibitors of recombinant human GCK-GKRP interaction: HTRF assay (AID 743207)
Procedure, shortened: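 5 nM GST-GCK + 5 nM FLAG-GKRP + 2 uM S6P, pH 7.1 buffer (25 mM Hepes, 2 mM MgCl2, 25 mM KCl, 1 mM DTT, Tween/BSA); pin-transferred cpd; anti-FLAG XL665/anti-GST K; 60 min RT; HTRF.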

[5] = qHTS Assay for Identifying Gametocytocidal Compounds (AID 743244); also: potency is read from the fitted curve at half-maximal effect;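 as to max response: actives lower the fluorescent signal which means gametocytes are killed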; details: P. falciparum 3D7 stage III-V gametocytes, alamarBlue, 72 h; max response: hits give low values
Procedure, shortened: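 Using 20,000 stage III–V 3D7 gametocytes per well, compounds were incubated 72 h under 37 °C/5% CO2. Viability was then assessed by 24 h alamarBlue reduction, measured fluorometrically at 525/598 nm.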

[6] = qHTS assay for measurement of the activity of small molecule inhibitors on Zika virus induced Caspase-3 activity in human iPSC derived neural progenitor cells (hNPCs) (AID 1224857); also: nearly all actives have a fitted effect of over 65% in size
Procedure, shortened: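 After overnight (16–20 h) culture at 350 cells/well, hNPCs get compound, then ZIKV 2 FFU/cell one hour later. Six hours on, Caspase-Glo 3/7 is added and luminescence measured.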

[7] = qHTS assay for measurement of the activity of small molecule inhibitors on Zika virus induced Caspase-3 activity in human astrocytoma cells (AID 1224859)
Procedure, shortened: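 Inhibition of Zika-induced caspase-3/7 activity: SNB-19 cells, 1 h compound pretreatment, ZIKV 2 FFU/cell for 6 h at 37 C, Caspase-Glo luminescence read-out.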

[8] = qHTS assay for small molecule agonists of the antioxidant response element (ARE) signaling pathway measured by Nrf2-dependant transcriptional activity (AID 720636; active = well fitted curve in the direction sought with a large enough effect in the repeat runs; an effect the other way counts as inactive or inconclusive;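 also: HepG2 cells with an ARE-driven luciferase reporter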)
Procedure, shortened: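 In HepG2 cells engineered with an Nrf2-responsive luciferase gene, ARE induction was quantified as luminescence after 16 hr compound treatment at 37 C.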

[9] = qHTS assay for small molecule agonists of the antioxidant response element (ARE) signaling pathway measured by Nrf2-dependant transcriptional activity - cell viability counter screen (AID 720653; active = well fitted curve in the direction sought with a large enough effect in the repeat runs; an effect the other way counts as inactive or inconclusive); details: ARE-bla HepG2 viability, CellTiter-Glo ATP luminescence, 16 h; max response: hits give low values
Procedure, shortened: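 Cytotoxicity counter screen: intracellular ATP quantified by CellTiter-Glo luminescence in the same ARE-bla HepG2 plates, after 16 h compound exposure and a 2 h beta-lactamase substrate step.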

[10] = qHTS assay for cell viability of HEK293 cells (AID 743288); details: ATP luminescence (CellTiter-Glo), 18 h; max response: hits give low values; also: nearly all actives have a fitted effect of over 50% in size
Procedure, shortened: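 HEK293 parental, 2,000 cells/well; ≥5 h pre-incubation 37 C; pintool compound addition; 18 h, 37 C; CellTiter-Glo 30 min RT; luminescence read.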

[11] = qHTS assay for cell viability of the p53RE-bla HCT-116 cell line (AID 743292); also: nearly all actives have a fitted effect of over 55% in size
Procedure, shortened: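 Intracellular ATP of p53RE-bla HCT-116 cells measured by luciferase luminescence following 16 h compound incubation at 37 C; DMSO-only wells served as vehicle controls.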

Structure (SMILES)	Potency [1]	outcome [2]	Potency [3]	Potency [4]	max response [5]	Potency [6]	Potency [7]	Potency [5]	Potency [8]	max response [9]	max response [10]	Potency [11]
COc1cccc(C(=O)NCCN2CCN(c3ccc(Cl)cc3)CC2)c1	inactive	inactive	inactive	inactive	13.6%	inactive	inactive					
NCCCCCCCCCCN	inactive	inactive	inactive	inactive	2.17%	inactive	inactive					
Brc1c(Br)c(Br)c2n[nH]nc2c1Br	inactive	inactive	inactive	inactive	10.7%	inactive	inactive					
CCCCCCCCCCCCCCCCCC(=O)OC(CC(=O)O)C[N+](C)(C)C (configuration not stated)	inactive	inactive	inactive	inactive	-2.89%	inactive	inactive					
O=C(O)CNC(=O)C(CS)Cc1ccccc1 (configuration not stated)	inactive	inactive	inactive	inactive		inactive	inactive					
O=C(CCCCCN1CCN(c2ccccc2-c2ccccc2)CC1)NC1CCCc2ccccc21 (configuration not stated)	inactive	inactive	inactive	inactive		inactive	inactive					
S=C(S)OC1CC2CC1C1CCCC21 (configuration not stated)	inactive	inactive	inactive	inactive	22.6%	inactive	inactive					
NC[C@@H]1O[C@H](C23CC4CC(CC(C4)C2)C3)Cc2c1ccc(O)c2O	inactive	inactive	inactive	inactive		inactive	inactive	1000 nM (active)				
COc1ccccc1CNCCCCCCNCCCCCCCCNCCCCCCNCc1ccccc1OC	inactive	inactive	inactive	inactive		inactive	inactive	1000 nM (active)				
Oc1cc2c(cc1O)CN(C(=S)NCCc1ccc(Cl)cc1)CCC2	inactive	inactive	inactive	inactive		inactive	inactive					
NC(=O)C(=O)O	inactive	inactive	inactive	inactive	24.1%	inactive	inactive					
Fc1ccc(C(OCCCc2cnc[nH]2)c2ccc(F)cc2)cc1	inactive	inactive	inactive	inactive		inactive	inactive					
COc1ccc2c(c1)CCC1C2CC[C@@]2(C)C1CC[C@@H]2NCCCCCCN1C(=O)CCC1=O (some centres not stated)	inactive	inactive	inactive			inactive	inactive					
CC(C)NCC(O)COc1cccc2ccccc12 (configuration not stated)	inactive	inactive	inactive	inactive		inactive	inactive		inactive	-11.2% and -5.42%	1.78% and -12.1%	inactive
NCCCCC(=O)O	inactive	inactive	inactive	inactive	12.2%	inactive	inactive					
Cc1cc(NC(=O)Nc2ccc3c(ccn3C)c2)sn1	5800 nM (active)	inactive	inactive	inactive	24.1%	inactive	inactive					
Clc1ccc(N2CCN(Cc3cc4ccccn4n3)CC2)cc1	inactive	inactive	inactive	inactive		inactive	inactive					
Cc1cc2c(cc1Cl)N(C(=O)Nc1ccc(Oc3cccnc3C)nc1)CC2	inactive	inactive	inactive	inactive		inactive	inactive					
COC(=O)c1c(C)[nH]c(C)c1C(=O)c1ccccc1Cc1ccccc1	inactive	inactive	inactive	inactive	-0.767%	inactive	inactive					
O=S(=O)(c1cccc2c(I)cccc12)N1CCCNCC1	inactive	inactive	inactive	inactive		inactive	inactive					
CN1CCc2ccccc2Cc2[nH]c3ccccc3c2CC1	inactive	inactive	inactive	inactive	-0.861%	inactive	inactive					
Cc1cc(NC2CCCCC2)nc(-n2nc(C)cc2C)n1	inactive	inactive	inactive	inactive		inactive	inactive	1180 nM (active)				
CC(C)(C=O)Cc1cc(C(C)(C)C)c(O)c(C(C)(C)C)c1	inactive	inactive	inactive	inactive	8.22%	inactive	inactive					
NS(=O)(=O)C#Cc1ccccc1	inactive	inactive	inactive	inactive		inactive	inactive					
C=C[C@H]1CN2CC[C@@H]1C[C@@H]2[C@@H](O)c1ccnc2ccc(OC)cc12	inactive	inactive	inactive			inactive	inactive					
CCCCCCCCc1ccc(-c2ccc(C(=O)O)cc2)cc1	inactive	inactive	inactive	inactive	11.5%	inactive	inactive					
CC1(C)CCC=[N+]1[O-]	inactive	inactive	inactive	inactive	7.42%	inactive	inactive					
C#C[C@]1(O)CC[C@H]2[C@@H]3CCC4=Cc5oncc5CC4(C)[C@H]3CCC21C (some centres not stated)	inactive	inactive	inactive	inactive	25.1%	inactive	inactive					
